This is a sample that favours compounds with a hit; in the whole collection about 1.1% have one here.
HSV replic up – enhancers of HSV replication in host cells, fold increase, host cell viability; HSV replication augmentation in cells; maximum fold increase; hit rate 0.005% among 220,000; in the data active = maximum fold increase above about 1.5; inconclusive = no clear call, values can overlap the other calls; tested in PC3 cells
Efa HMGR inh – inhibitors of E. faecalis class II HMGR, primary screen, biochemical, Enterococcus faecalis | HMG-CoA reductase (Enterococcus faecalis, mvaE) | purified E. faecalis HMGR, NADPH absorbance 340 nm kinetic | inhibition, % at 10 µM | hit rate 0.41% among 190,000 | AID 1066, 2008;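 active = inhibition above a set limit, the median over all tested compounds plus 3 SD, cut at about 9.5% in these data; inconclusive = no clear call, values can overlap the other calls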;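 also: enzyme runs in reverse so mevalonate oxidation gives rising NADPH absorbance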
Insulin prom inh – inhibitors of insulin promoter-driven GFP, primary screen, imaging, TRM-6 cells (human fetal islet line), eGFP reporter, cell count | AID 1273, 2008 | hit rate 0.9% among 130,000 | inhibition, % at 2 µM | reporter expression induced with tamoxifen;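 active = inhibition above the mean plus 3 SD, with well images judged a real hit on visual review, cut at about 60% in these data, passing the limit was not always enough; inconclusive = inhibition over the cutoff but images rejected on review; inactive = inhibition not above the cutoff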
Insulin prom up – insulin promoter activators in MIN6 cells, imaging, high-content screening, mouse beta cells; MIN6 insulin promoter-GFP reporter; stronger effect = higher value; AID 1625, 2009; z-score at 5 µM; hit rate 0.3% among 190,000;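 active = z-score above 3 at 5 µM with at least 500 cells counted in the well; inconclusive = wells under 500 cells, flagged as cytotoxic or low count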
Each line names hits and unclear results; the compound was inactive in the other large screens; ! = not confirmed by another sample.

OCCC1CN(Cc2ccc3c(c2)CCO3)CCN1Cc1ccc(F)cc1 (centres undefined)	none (no result: Insulin prom inh)
CCOC(=O)N1N=C(c2ccc(OC)cc2)CC1(O)C(F)(F)F (centres undefined)	none (no result: Insulin prom inh)
COc1ccc(/C=C(/C#N)S(=O)(=O)c2ccc(C)cc2)cc1	Efa HMGR inh 40
COc1cc(NC(=S)NCCN2CCOCC2)cc(OC)c1	Insulin prom inh 64
COc1c(C)cc(C(=O)C2CCCN(C(=O)c3snnc3C)C2)cc1C (centres undefined)	none (no result: Insulin prom inh)
CCN1CCCC1CNC(=O)C(=O)NC(C)c1ccccc1 (centres undefined)	none (no result: Insulin prom inh)
CC(=O)Nc1ccc(OCC(O)Cn2c(C)nc3ccccc32)cc1 (centres undefined)	none
CCOc1ccccc1-c1c2cc(O)c(=O)cc-2oc2cc(O)c(O)cc12	Insulin prom up 8.1 (no result: HSV replic up, Insulin prom inh)
Cc1cc(C)c(S(=O)(=O)NC(C)C)c(C)c1-n1cnnn1	none (no result: Insulin prom inh)
COC(=O)c1ccc(NC(=O)Nc2ccccc2F)cc1	Efa HMGR inh 17 (no result: Insulin prom inh)
COCCNC(=O)C1c2ccccc2C(=O)N(CCOC)C1c1ccc(F)cc1 (centres undefined)	none
Cc1cc(C)n(C(=O)CCC2COc3ccccc3O2)n1 (centres undefined)	Insulin prom up 3.5
O=[N+]([O-])c1cc(Cl)cc(C2=NCCN2)c1	Insulin prom inh 79
Cc1ccc(NC(=O)/C(C#N)=C(\N)C(Cl)(Cl)Cl)nc1	none
COc1ccc(N2C(=O)CS/C2=C\[N+](=O)[O-])cc1	Efa HMGR inh 15 (no result: Insulin prom inh)
CN(Cc1cc(=O)n2ccsc2n1)C1CCCCC1	none (no result: Insulin prom inh)
Cc1ccc(C)c(S(=O)(=O)N2C(=S)NC(=O)C2C(C)C)c1 (centres undefined)	Insulin prom inh 80
Cc1ccc(/C=C/C(=O)O)cc1S(=O)(=O)NCCCO	Efa HMGR inh 22
COC(=O)c1sccc1NC(=O)COc1cccc(C)c1	none (no result: Efa HMGR inh, Insulin prom inh)
COc1ccc2cc(C(=O)OC(C)C)sc(=O)c2c1OC	Insulin prom inh 71 (no result: Insulin prom up)
COc1cc(/C=C/C(=O)OCC(=O)NC(=O)NC(C)C)ccc1O	none (no result: Efa HMGR inh, Insulin prom inh)
O=C(c1cc2ccccc2oc1=O)N1CCN(c2ncccn2)CC1	Insulin prom inh 79 (no result: Insulin prom up)
Fc1ccccc1-c1nc2ccccc2[nH]1	none (no result: Insulin prom inh)
COc1ccccc1C(=O)N(CCC1CCCN1C)c1nc2ccccc2s1 (centres undefined)	none (no result: Insulin prom up)
COC(=O)c1[nH]c2cccc(Cl)c2c1NC(=O)CN(C)C1CCCCC1	Insulin prom up 3.5
O=C(Nc1c(O)c2ccccc2[nH]c1=O)c1ccco1	none (no result: Efa HMGR inh, Insulin prom inh)
Cc1nc(-c2ccc(NS(C)(=O)=O)cc2)cs1	Insulin prom inh 73 (no result: Insulin prom up)
CCOC(=O)c1cc(C(=O)OCC)c(=O)[nH]c1N1CCCC1	none
CCOC(=O)c1oc2c(c1C)C(=O)CCC2	none
NC(=O)c1cc2ccc(O)cc2oc1=NCc1ccccc1	Insulin prom up 7
Cc1ccc(S(=O)(=O)/C(C#N)=C/c2ccccc2OCc2ccccc2)cc1	none (no result: Insulin prom inh)
CC(C)Cn1c(N)c(C(=O)CSc2cc(Cl)ccc2Cl)c(=O)n(C)c1=O	none (no result: Insulin prom up)
CCOc1cc(-n2nc(C)c(C#N)c2N)nc(SC)n1	Insulin prom inh 76 (no result: Insulin prom up)
CC(=O)Nc1ccc(OCC(O)Cn2c(C(C)C)nc3ccccc32)cc1 (centres undefined)	Efa HMGR inh 11 (no result: Insulin prom inh)
COc1ccc(C(CC(=O)NCC(OC)OC)NS(=O)(=O)c2ccc(Cl)cc2)cc1 (centres undefined)	none (no result: Insulin prom inh)
CC(C)OCCCNC(=O)Nc1cccc2ccccc12	Efa HMGR inh 14 (no result: Insulin prom inh)
COCc1cc(C)n(CC(=O)OC)c(=O)c1C#N	Efa HMGR inh 14 (no result: Insulin prom up)
CCOc1c(C)cc(-c2ncccc2O)cc1C	Insulin prom inh 82
N#C/C(=C\C1=C(N2CCOCC2)C(=C/c2cccc([N+](=O)[O-])c2)/CC1)C(=O)Nc1ccccc1F	HSV replic up inconclusive, Insulin prom up 3.1
COc1cccc(Nc2nc3ccccc3n3cnnc23)c1	none (no result: Insulin prom inh)
COc1ccc(N2C(=O)C(CN3CCCCC3)C2c2ccccc2)cc1 (centres undefined)	Efa HMGR inh 15
COC(=O)c1cc(-c2ccc(Cl)cc2Cl)n[nH]1	Insulin prom inh 78
O=C(Nc1ccc(C2CCCCC2)cc1)C1CCCN(c2ncccn2)C1 (centres undefined)	Insulin prom up 3.8 (no result: Efa HMGR inh, Insulin prom inh)
CN(C)c1ccc(/C=C/c2ccc3ccccc3n2)cc1	HSV replic up inconclusive, Insulin prom up 7.3 (no result: Efa HMGR inh, Insulin prom inh)
O=C(Nc1cccc(C(F)(F)F)c1)c1cccc(NS(=O)(=O)c2ccc(Br)c(C(=O)O)c2)c1	Efa HMGR inh 10
Cc1ccc(S(=O)(=O)N(C)C)cc1NC(=O)COC(=O)/C(=C/c1ccc(F)cc1)c1cccs1	Insulin prom inh 64
O=C(NC(Cc1ccc2c(c1)OCO2)C(=O)N1CCCC1C(=O)O)c1ccccc1 (centres undefined)	Insulin prom inh 87
Cn1c(Cc2ccccc2)nnc1SCC(=O)c1ccc(Br)s1	Insulin prom inh 95
C#CCOCCOCCOCCNc1nc(N2CCN(C(=O)[C@H](C)n3cc(CCCN=C(N)N)nn3)CC2)nc(N2CCN(C(=O)[C@H](CCCCN)n3cc(CCCC)nn3)CC2)n1	Efa HMGR inh 10 (no result: HSV replic up)
CCOC(=O)C1=C(C)NC(C)=C(C(=O)OCC)C1C(=O)OCC(=O)N(C)C1CCS(=O)(=O)C1 (centres undefined)	none
COc1cc(/C=C/C(=O)O)cc(S(=O)(=O)NCCCO)c1OC	none (no result: HSV replic up, Insulin prom inh)
Cc1ccc(NC(=O)COC(=O)CN2C(=O)NC(C)(C)C2=O)cc1S(=O)(=O)N1CCOCC1	Efa HMGR inh 9.7, Insulin prom inh 79
COc1ccc(CSCC(=O)N/N=C/c2ccccc2O)cc1	Insulin prom inh 75
CCOc1ccccc1N1CC(C(=O)Nc2ccc3c(c2)OCCO3)CC1=O (centres undefined)	Efa HMGR inh 12 (no result: Insulin prom inh)
COCCCn1cnc2c(c1=O)c1nc3ccccc3nc1n2-c1ccccc1	Insulin prom inh 91 (no result: Insulin prom up)
c1ccc2[nH]c(-c3cscn3)nc2c1	Insulin prom inh 67 (no result: HSV replic up, Insulin prom up)
O=C1NC(=S)S/C1=C\c1ccc(SCc2ccccc2)o1	none (no result: Insulin prom inh)
COc1ccc(S(=O)(=O)N(NC2=NS(=O)(=O)c3ccccc32)C(=O)C(C)C)cc1	Efa HMGR inh 11
CCOC(=O)C1CCCN(C2CC(=O)N(c3ccc(NC(C)=O)cc3)C2=O)C1 (centres undefined)	none
O=c1cc(CNc2ccc(Br)cc2)nc2sccn12	none
Nc1ccccc1C(=O)NCc1ccc(Cl)cc1	none
COc1ccccc1C(=O)Oc1cc(N)n(S(=O)(=O)c2ccc(C)cc2)n1	Insulin prom inh 79
CC(C)CN(C)Cc1c(C(=O)N2CCc3ccccc3C2)nc2ccc(Cl)cn12	none (no result: Insulin prom inh)
O=C(COC(=O)C1CC(O)CN1C(=O)Oc1ccccc1)c1ccc(Br)cc1 (centres undefined)	Insulin prom up inconclusive
O=C(CCSCCC(=O)Nc1c(F)c(F)c(F)c(F)c1F)Nc1c(F)c(F)c(F)c(F)c1F	none
NCCSC1CC(=O)N(Cc2ccc(F)cc2)C1=O (centres undefined)	Efa HMGR inh 10 (no result: Insulin prom inh)
COc1ccc(/C=C(/Sc2nnc(-c3ccc(Cl)cc3)o2)C(=O)O)cc1	none (no result: Insulin prom inh)
c1ccc2[nH]c(-c3ccnc4ccccc34)nc2c1	Insulin prom inh 86!
COC(=O)c1cc(NC(=O)c2cccc(Cl)c2)c(=O)oc1/C=C/Nc1cc(C)cc(C)c1	HSV replic up inconclusive, Insulin prom up 15
Fc1ccc(C2NCCn3cccc32)cc1 (centres undefined)	Insulin prom up 3.9
CCOCCc1c(O)nc(SCC)[nH]c1=O	none (no result: Efa HMGR inh, Insulin prom inh)
COc1cccc(/C=C/C(=C2/C(=O)N(c3ccccc3)N=C2C)c2ccccc2)c1OC	none (no result: Insulin prom inh)

High-throughput results from PubChem.
